Results: PubChem BioAssay AID1159580 (chemical genetic matrix, 2015)
“And” between values parts separate entries of the source, which are not always exact repeats. Equal entries are not always repeated. About 2,000 (36%) of roughly 5,500 compounds were called active. Not shown: some 18% with an inconclusive outcome. Cut-off read from the data, not from the text of the source: active = normalized growth mostly below about 0.91 (no sharp cut-off); inconclusive = no clear call, values can overlap the other calls; inactive = mostly above about 0.92. Some of the results follow.

Assay: chemical genetic growth profiling, strain panel (AID 1159580);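 note: tested at 20 µM; growth read once vehicle control cultures reached saturation at 30 °C; 1 = growth at the plate median or of vehicle wells; lower values mean less growth of the strain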
Conditions: growth OD
[1] = S. cerevisiae deletion strains, locus YDL101C, strain DUN1, stronger effect = lower value
[2] = S. cerevisiae deletion strains, locus YGR052W, strain FMP48, stronger effect = lower value
[3] = S. cerevisiae deletion strains, locus YHR030C, strain SLT2, stronger effect = lower value
[4] = S. cerevisiae deletion strains, locus YHR079C, strain IRE1, stronger effect = lower value
[5] = S. cerevisiae deletion strains, locus YHR082C, strain KSP1, stronger effect = lower value
[6] = S. cerevisiae deletion strains, locus YJL095W, strain BCK1, stronger effect = lower value
[7] = S. cerevisiae deletion strains, locus YJR066W, strain TOR1, stronger effect = lower value
[8] = S. cerevisiae deletion strains, locus YKL203C, strain TOR2, stronger effect = lower value
[9] = S. cerevisiae deletion strains, locus YLR113W, strain HOG1, stronger effect = lower value
[10] = S. cerevisiae deletion strains, locus YNL207W, strain RIO2, stronger effect = lower value
[11] = S. cerevisiae deletion strains, locus YOR119C, strain RIO1, stronger effect = lower value
[12] = S. cerevisiae deletion strains, locus YOR231W, strain MKK1, stronger effect = lower value
[13] = S. cerevisiae deletion strains, locus YPL256C, strain CLN2, stronger effect = lower value
[14] = S. cerevisiae deletion strains, locus YBR229C, strain ROT2, stronger effect = lower value
[15] = S. cerevisiae deletion strains, locus YEL061C, strain CIN8, stronger effect = lower value
[16] = S. cerevisiae deletion strains, locus YGR078C, strain PAC10, stronger effect = lower value
[17] = S. cerevisiae deletion strains, locus YHR087W, strain rtc3, stronger effect = lower value
[18] = S. cerevisiae deletion strains, locus YJR043C, strain POL32, stronger effect = lower value
[19] = S. cerevisiae deletion strains, locus YJR075W, strain HOC1, stronger effect = lower value
[20] = S. cerevisiae deletion strains, locus YKL190W, strain CNB1, stronger effect = lower value
[21] = S. cerevisiae deletion strains, locus YLR039C, strain RIC1, stronger effect = lower value
[22] = S. cerevisiae deletion strains, locus YLR058C, strain SHM2 (second series), stronger effect = lower value
[23] = S. cerevisiae deletion strains, locus YLR085C, strain ARP6, stronger effect = lower value
[24] = S. cerevisiae deletion strains, locus YLR262C, strain YPT6, stronger effect = lower value
[25] = S. cerevisiae deletion strains, locus YML094W, strain GIM5, stronger effect = lower value
[26] = S. cerevisiae deletion strains, locus YMR219W, strain ESC1, stronger effect = lower value
[27] = S. cerevisiae deletion strains, locus YMR263W, strain SAP30, stronger effect = lower value
[28] = S. cerevisiae deletion strains, locus YNL153C, strain GIM3, stronger effect = lower value
[29] = S. cerevisiae deletion strains, locus YNL298W, strain CLA4 (second series), stronger effect = lower value
[30] = S. cerevisiae deletion strains, locus YNL322C, strain KRE1, stronger effect = lower value
[31] = S. cerevisiae deletion strains, locus YNR030W, strain Alg12, stronger effect = lower value
[32] = S. cerevisiae deletion strains, locus YOL006C, strain TOP1, stronger effect = lower value
[33] = S. cerevisiae deletion strains, locus YPL055C, strain LGE1, stronger effect = lower value
[34] = S. cerevisiae deletion strains, locus YPL241C, strain CIN2, stronger effect = lower value
[35] = S. cerevisiae deletion strains, locus YPR135W, strain CTF4, stronger effect = lower value

Measured: normalized growth

COc1ccc(Nc2nc(NC(=O)Nc3ccc(Cl)cc3)n[nH]2)cc1
active: [9] 0.813 | [13] 0.797
inactive: S. cerevisiae deletion strains, locus YAR019C, strain CDC15, stronger effect = lower value 0.996 | S. cerevisiae deletion strains, locus YBL105C, strain PKC1, stronger effect = lower value 0.994 | S. cerevisiae deletion strains, locus YBR135W, strain CKS1, stronger effect = lower value 1 | S. cerevisiae deletion strains, locus YBR136W, strain MEC1, stronger effect = lower value 0.992 | S. cerevisiae deletion strains, locus YBR160W, strain CDC28, stronger effect = lower value 1 | S. cerevisiae deletion strains, locus YDL017W, strain CDC7, stronger effect = lower value 1 | S. cerevisiae deletion strains, locus YDL028C, strain MPS1, stronger effect = lower value 0.986 | [1] 1 | S. cerevisiae deletion strains, locus YDL108W, strain KIN28, stronger effect = lower value 0.982 | S. cerevisiae deletion strains, locus YDL132W, strain cdc53, stronger effect = lower value 0.99 | S. cerevisiae deletion strains, locus YDL214C, strain PRR2, stronger effect = lower value 0.867 | S. cerevisiae deletion strains, locus YDR052C, strain DBF4, stronger effect = lower value 1 | S. cerevisiae deletion strains, locus YDR054C, strain cdc34, stronger effect = lower value 1 | S. cerevisiae deletion strains, locus YDR226W, strain ADK1, stronger effect = lower value 0.994 | S. cerevisiae deletion strains, locus YDR477W, strain SNF1, stronger effect = lower value 0.809 | S. cerevisiae deletion strains, locus YER123W, strain YCK3, stronger effect = lower value 0.715 | S. cerevisiae deletion strains, locus YER133W, strain GLC7, stronger effect = lower value 0.757 | S. cerevisiae deletion strains, locus YFL009W, strain cdc4, stronger effect = lower value 0.994 | S. cerevisiae deletion strains, locus YFL029C, strain CAK1, stronger effect = lower value 0.998 | S. cerevisiae deletion strains, locus YFR003C, strain YPI1, stronger effect = lower value 0.996 | S. cerevisiae deletion strains, locus YFR019W, strain FAB1, stronger effect = lower value 0.866 | S. cerevisiae deletion strains, locus YFR028C, strain CDC14, stronger effect = lower value 0.988 | S. cerevisiae deletion strains, locus YGR040W, strain KSS1, stronger effect = lower value 0.789 | [2] 0.788 | S. cerevisiae deletion strains, locus YGR092W, strain DBF2, stronger effect = lower value 0.793 | [3] 0.887 | [4] 0.893 | [5] 0.868 | S. cerevisiae deletion strains, locus YHR205W, strain SCH9, stronger effect = lower value 0.842 | S. cerevisiae deletion strains, locus YIL147C, strain SLN1, stronger effect = lower value 0.979 | [6] 0.861 | S. cerevisiae deletion strains, locus YJL128C, strain PBS2, stronger effect = lower value 0.957 | S. cerevisiae deletion strains, locus YJL157C, strain FAR1, stronger effect = lower value 0.88 | S. cerevisiae deletion strains, locus YJR016C, strain ILV3, stronger effect = lower value 0.991 | S. cerevisiae deletion strains, locus YJR066W, strain TOR1 (second series), stronger effect = lower value 0.758 | [7] 0.929 | S. cerevisiae deletion strains, locus YKL048C, strain ELM1, stronger effect = lower value 0.854 | S. cerevisiae deletion strains, locus YKL067W, strain YNK1, stronger effect = lower value 0.876 | S. cerevisiae deletion strains, locus YKL101W, strain HSL1, stronger effect = lower value 0.83 | S. cerevisiae deletion strains, locus YKL193C, strain SDS22, stronger effect = lower value 0.991 | [8] 0.892 | S. cerevisiae deletion strains, locus YLR133W, strain CKI1, stronger effect = lower value 0.795 | S. cerevisiae deletion strains, locus YLR403W, strain SFP1, stronger effect = lower value 0.742 | S. cerevisiae deletion strains, locus YML070W, strain DAK1, stronger effect = lower value 0.846 | S. cerevisiae deletion strains, locus YMR001C, strain CDC5, stronger effect = lower value 1 | S. cerevisiae deletion strains, locus YMR205C, strain PFK2 (second series), stronger effect = lower value 0.782 | S. cerevisiae deletion strains, locus YMR277W, strain FCP1, stronger effect = lower value 0.991 | S. cerevisiae deletion strains, locus YNL006W, strain LST8, stronger effect = lower value 1.02 | S. cerevisiae deletion strains, locus YNL020C, strain ARK1, stronger effect = lower value 0.811 | S. cerevisiae deletion strains, locus YNL161W, strain CBK1, stronger effect = lower value 0.998 | S. cerevisiae deletion strains, locus YNL183C, strain NPR1, stronger effect = lower value 0.763 | [10] 0.992 | S. cerevisiae deletion strains, locus YNL222W, strain SSU72, stronger effect = lower value 0.993 | S. cerevisiae deletion strains, locus YNL307C, strain MCK1 (second series), stronger effect = lower value 0.832 | S. cerevisiae deletion strains, locus YOL078W, strain AVO1, stronger effect = lower value 0.991 | S. cerevisiae deletion strains, locus YOL136C, strain PFK27, stronger effect = lower value 0.848 | S. cerevisiae deletion strains, locus YOR061W, strain CKA2, stronger effect = lower value 0.741 | [11] 0.853 | [12] 0.94 | S. cerevisiae deletion strains, locus YOR329C, strain SCD5, stronger effect = lower value 1 | S. cerevisiae deletion strains, locus YPL031C, strain PHO85, stronger effect = lower value 0.749 | S. cerevisiae deletion strains, locus YPL153C, strain RAD53, stronger effect = lower value 0.756 | S. cerevisiae deletion strains, locus YPL204W, strain HRR25, stronger effect = lower value 0.795 | S. cerevisiae deletion strains, locus YPL209C, strain IPL1, stronger effect = lower value 0.996 | S. cerevisiae deletion strains, locus YPR025C, strain CCL1, stronger effect = lower value 0.99 | S. cerevisiae deletion strains, locus YPR106W, strain ISR1, stronger effect = lower value 0.991 | S. cerevisiae deletion strains, locus YPR111W, strain DBF20, stronger effect = lower value 0.981 | S. cerevisiae deletion strains, strain NNK1, stronger effect = lower value 0.99 | S. cerevisiae deletion strains, strain TSCII, stronger effect = lower value 1

Cc1cc(Cl)ccc1Oc1ccc(N)cn1
inactive: S. cerevisiae deletion strains, locus YAL013W, strain DEP1, stronger effect = lower value 0.989 | [14] 0.977 | [1] 0.971 | S. cerevisiae deletion strains, locus YDR150W, strain NUM1, stronger effect = lower value 0.898 | [15] 0.993 | [16] 0.984 | [17] 0.989 | [18] 0.977 | [19] 0.952 | [22] 0.986 | [25] 0.878 | [26] 0.992 | [27] 0.92 | S. cerevisiae deletion strains, locus YNL128W, strain TEP1, stronger effect = lower value 1 | [28] 0.99 | [29] 0.891 | [30] 1.01 | [31] 0.981 | [32] 0.938 | [33] 0.889 | [34] 0.917 | S. cerevisiae strains, strain wild type, stronger effect = lower value 0.953
active: [3] 0.486 | [20] 0.928 | [21] 0.541 | [23] 0.602 | [24] 0.544 | [35] 0.602

Nc1ccc(Oc2ccc(Cl)cc2C2CCCCC2)nc1
active: [14] 0.821 | [1] 0.897 | [15] 0.845 | [16] 0.855 | [3] 0.181 and 0.708 | [4] 0.794 | [5] 0.766 | [17] 0.702 | [18] 0.852 | [7] 0.787 | [19] 0.689 | [20] 0.658 | [21] 0.386 | [22] 0.915 | [23] 0.451 | [24] 0.355 | [25] 0.636 | [26] 0.935 | [27] 0.824 | S. cerevisiae deletion strains, locus YMR307W, strain GAS1, stronger effect = lower value 0.162 | [28] 0.905 | [29] 0.528 | [31] 0.601 | [32] 0.728 | [33] 0.745 | [34] 0.675 | [13] 0.748 | [35] 0.365
inactive: [2] 0.796 | [6] 0.849 | S. cerevisiae deletion strains, locus YKL171W, strain NNK1, stronger effect = lower value 0.889 | [8] 0.92 | [9] 0.705 | [10] 0.918 | [30] 0.945 | [11] 0.879 | [12] 0.941
